Data as given in PubChem BioAssay (NCI).
About 83,000 compounds went through this panel and 20% of them were active in at least one assay; those are over-represented in the sample as a whole.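 The test compound was applied at a single concentration to cells in 96-well plates for 48 hours, and percent growth was recorded.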 Unmarked numbers belong to inactive results. Activity calls are given as the source filed them.

Test system: A498 renal
Experiment: NCI-60 one-dose screen, 48 h (100 = growth as untreated, 0 = no growth, -100 = all killed)
Details: 10 µM unless noted
Experimental: Growth inhibition of the A498 human tumor cell line is measured as a screen for anti-cancer activity. Cells are grown in 96 well plates and exposed to the test compound for 48 hours. Compounds are tested at a single concentration, which is 10^-5 M for most compounds. The reported endpoint is percent growth (GI% or GIPRCNT), where numbers from 0 - 100% represent growth inhibition, and numbers from -100% - 0 represent cell death. For example, a value of 40 represents 60% growth inhibition. A value of 0 means no net growth occurred over the course of the experiment. A value of -40 indicates 40% of cells at the beginning of the experiment died by the end of the experiment. A value of -100 means all cells are dead at the end of the experiment.
NCI-60 Human Tumor Cell Lines Screen was performed using the standard one-dose NCI protocol, which is described in more detail at https://dtp.cancer.gov/discovery_development/nci-60/default.htm.
Compounds with GIPRCNT values below 10 were considered active. Activity score was based on GIPRCNT using the following formula: […]
Score is 0 for GIPRCNT values of 100 or above, 50 for GIPRCNT values of 0, and 100 for GIPRCNT values of -100.

Row | Structure (SMILES) | growth
1 | CCOC(=O)c1c(C)oc2ncnc(Nc3ccc(C(=O)NCCc4ccccc4)cc3)c12 | 77.6%
2 | COc1ccc(C(=O)NCCNc2nccc(-c3c(-c4ccc(F)cc4)nc4sccn34)n2)cc1 | 56.1%
3 | CCS(=O)(=O)OCCO[C@H]1Cc2cc3ccc(=O)oc3cc2OC1(C)C | 102%
4 | NNC(=O)CNc1ccc2ccccc2c1 | 107%
5 | COC(=O)[C@@H]1[C@H](O)[C@H](C)[C@H](O)[C@H](C)/C=C\C=C(C)C(=O)Nc2c(C)c(OC(C)=O)c3c(c2O)C(=O)C(C)=C2OCOC(=C23)C(C)=C[C@@](C)(O)[C@H](O)[C@@H](C)[C@H]1OC(C)=O | 141%
6 | O=C(c1ccccc1)c1ccccc1-c1ccccc1 | 43.1%
7 | O=C(NC(=S)NNC(=S)NNc1ccccc1)c1ccccc1 | 78.9%
8 | CCOC(=O)c1cc(-c2ccc(OC)cc2)[nH]c1NNC(=O)CCOC | 77.8%
9 | CCN(CC)CCCC(C)Nc1c(C)cnc2cc(Cl)c(C)cc12 (stereo not given) | 83.2%
10 | CC(=O)NCCN | 97.9%
11 | COc1cccc(-c2cc(-c3cc4ccccc4oc3=O)nc(N)n2)c1 | 127%
12 | CCCC(=O)NNc1[nH]c(-c2ccc(OC)cc2)cc1C(=O)OCC | 95.8%
13 | COc1ccccc1C(=O)Nc1cccc(-c2cc(=O)c3c(OC)c(OC)c(OC)cc3o2)c1 | 44.9%
14 | O=C(Nc1cccc(Cn2c(=O)[nH]c3ccc(Oc4ncccn4)cc3c2=O)c1)c1ccc(Cl)cc1 | 53.4%
15 | Cc1ccc(S(=O)(=O)NC(CCC(=O)Nc2ccccc2)C(=O)Nc2ccccc2)cc1 (stereo not given) | -20.7% (active)
16 | Cc1ccc(C(=O)C(Br)C(Br)c2ccccc2)cc1 (stereo not given) | 75.6%
17 | CSCc1ncc(-c2ccc(C(F)(F)F)cc2)c(NC2CCCCCC2)n1 | 60.8% [25 µM]
18 | CCOc1ccc(/C=N/NC(=O)c2cccc3ccccc23)cc1OCC | 78.1%
19 | COc1ccc(/C=C/C(=O)/C=C/c2cc3ccccc3[nH]c2=O)cc1 | 100%
20 | O=C1/C(=N\c2cc(=O)[nH]n2S(=O)(=O)c2ccccc2)Nc2ccccc21 | 98.2%

Row | Structure (SMILES) | growth
21 | O=C(OCC1CC2(Cl)C(Cl)=C(Cl)C1(Cl)C2(Cl)Cl)C1C(C(=O)OCC2CC3(Cl)C(Cl)=C(Cl)C2(Cl)C3(Cl)Cl)C2(Cl)C(Cl)=C(Cl)C1(Cl)C2(Cl)Cl (stereo not given) | 117%
22 | COC(=O)c1ccc2[nH]c(O)c(C(=Nc3ccc(N(C)C(=O)CN4CCN(C)CC4)cc3)c3ccc(C)cc3)c2c1 | -73.8% (active)
23 | COc1cc(-c2nn(-c3ccc(NC(=O)c4cc(Cl)cc(Cl)c4)cc3)cc2-c2ccncc2)ccc1Cl | 78.9%
24 | c1ccc2[nH]c(-c3ccc(OCCCCCOc4ccc(-c5nc6ccccc6[nH]5)cc4)cc3)nc2c1 | 143%
25 | COc1ccc(Cn2cc3c(c2)-c2oncc2CC3)cc1OC | 21.4%
26 | O=C1Nc2ccccc2/C1=C/c1cn(CC(O)Cn2cc(/C=C3\C(=O)Nc4ccccc43)c3ccccc32)c2ccccc12 (stereo not given) | -73.2% (active)
27 | COc1ccc(-c2nc(SCC(C)C)nc(Nc3ccccc3)c2C#N)cc1 | 75.2%
28 | COc1cccc(NC(=O)NCCNc2nccc(-c3c(-c4ccc(F)cc4)nc4sccn34)n2)c1 | 77.1%
29 | CCCCCCCCCCCCCCCCCCOP(=O)(O)O | 110%
30 | COC(=O)c1cc(=O)nc(N/N=C/c2ccccc2O)s1 | 112%
31 | BrCCCOc1ccc(Oc2ccc(OCCCBr)cc2)cc1 | 99.4%
32 | CCCCN(CCCC)c1ccc(C(=O)O)cc1 | 98.2%
33 | N#Cc1c2cccnc2c2nnc3cc(Cl)c(Cl)cc3n12 | 80.9%
34 | COc1cc(-c2nc3c(c(C)nc4c3nnn4-c3ccccc3)c(=O)o2)cc(OC)c1OC | 61.1%
35 | c1ccc(Nc2ncc3c(n2)-c2cccn2CC3)cc1 | 75.5%
36 | CC(C)OCC1CO1 (stereo not given) | 117%
37 | CCC(C)(C)c1ccc(OCCCCCCN2CCNCC2)cc1 | 71.2%
38 | O=C(Nc1cccc(Cn2c(=O)[nH]c3ccc(Oc4ncccn4)cc3c2=O)c1)c1cccc(F)c1 | 66%
39 | O=S(=O)(O)c1ccc2c(c1)Sc1cc(S(=O)(=O)O)ccc1O2 | 96.6%
40 | CC(=O)CC(=O)OC/C=C(/C)CCC=C(C)C | 117%
